# In PubChem BioAssay AID1671202 (University of Kansas High Throughput Screening Laboratory, 2021):
# Several values for one entry are separate records, joined by “and”; a condition that tells them apart may be missing. Identical values can stand only once. The whole screen tested about 190,000 compounds, of which about 6,900 (3.6%) were called active. Shown is part of a subset that was picked to be rich in actives. A number with no mark means an inactive call. Cut-off read from the data, not from the text of the source: active = inhibition above about 50%; inactive = the rest.
# Molecular target: Huntingtin (Homo sapiens) (UniProt P42858)
# Assay: mutant huntingtin-calmodulin interaction inhibitors – biochemical, AlphaScreen, primary screen (AID 1671202);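 note: 0% = both proteins with DMSO and 100% = one protein alone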
# Conditions: AlphaScreen His-mHTT/GST-CaM binding, luminescence; at 15 µM, stronger effect = higher value
# Sequence of Huntingtin (Homo sapiens) (P42858 whole entry, looked up, stated change not applied): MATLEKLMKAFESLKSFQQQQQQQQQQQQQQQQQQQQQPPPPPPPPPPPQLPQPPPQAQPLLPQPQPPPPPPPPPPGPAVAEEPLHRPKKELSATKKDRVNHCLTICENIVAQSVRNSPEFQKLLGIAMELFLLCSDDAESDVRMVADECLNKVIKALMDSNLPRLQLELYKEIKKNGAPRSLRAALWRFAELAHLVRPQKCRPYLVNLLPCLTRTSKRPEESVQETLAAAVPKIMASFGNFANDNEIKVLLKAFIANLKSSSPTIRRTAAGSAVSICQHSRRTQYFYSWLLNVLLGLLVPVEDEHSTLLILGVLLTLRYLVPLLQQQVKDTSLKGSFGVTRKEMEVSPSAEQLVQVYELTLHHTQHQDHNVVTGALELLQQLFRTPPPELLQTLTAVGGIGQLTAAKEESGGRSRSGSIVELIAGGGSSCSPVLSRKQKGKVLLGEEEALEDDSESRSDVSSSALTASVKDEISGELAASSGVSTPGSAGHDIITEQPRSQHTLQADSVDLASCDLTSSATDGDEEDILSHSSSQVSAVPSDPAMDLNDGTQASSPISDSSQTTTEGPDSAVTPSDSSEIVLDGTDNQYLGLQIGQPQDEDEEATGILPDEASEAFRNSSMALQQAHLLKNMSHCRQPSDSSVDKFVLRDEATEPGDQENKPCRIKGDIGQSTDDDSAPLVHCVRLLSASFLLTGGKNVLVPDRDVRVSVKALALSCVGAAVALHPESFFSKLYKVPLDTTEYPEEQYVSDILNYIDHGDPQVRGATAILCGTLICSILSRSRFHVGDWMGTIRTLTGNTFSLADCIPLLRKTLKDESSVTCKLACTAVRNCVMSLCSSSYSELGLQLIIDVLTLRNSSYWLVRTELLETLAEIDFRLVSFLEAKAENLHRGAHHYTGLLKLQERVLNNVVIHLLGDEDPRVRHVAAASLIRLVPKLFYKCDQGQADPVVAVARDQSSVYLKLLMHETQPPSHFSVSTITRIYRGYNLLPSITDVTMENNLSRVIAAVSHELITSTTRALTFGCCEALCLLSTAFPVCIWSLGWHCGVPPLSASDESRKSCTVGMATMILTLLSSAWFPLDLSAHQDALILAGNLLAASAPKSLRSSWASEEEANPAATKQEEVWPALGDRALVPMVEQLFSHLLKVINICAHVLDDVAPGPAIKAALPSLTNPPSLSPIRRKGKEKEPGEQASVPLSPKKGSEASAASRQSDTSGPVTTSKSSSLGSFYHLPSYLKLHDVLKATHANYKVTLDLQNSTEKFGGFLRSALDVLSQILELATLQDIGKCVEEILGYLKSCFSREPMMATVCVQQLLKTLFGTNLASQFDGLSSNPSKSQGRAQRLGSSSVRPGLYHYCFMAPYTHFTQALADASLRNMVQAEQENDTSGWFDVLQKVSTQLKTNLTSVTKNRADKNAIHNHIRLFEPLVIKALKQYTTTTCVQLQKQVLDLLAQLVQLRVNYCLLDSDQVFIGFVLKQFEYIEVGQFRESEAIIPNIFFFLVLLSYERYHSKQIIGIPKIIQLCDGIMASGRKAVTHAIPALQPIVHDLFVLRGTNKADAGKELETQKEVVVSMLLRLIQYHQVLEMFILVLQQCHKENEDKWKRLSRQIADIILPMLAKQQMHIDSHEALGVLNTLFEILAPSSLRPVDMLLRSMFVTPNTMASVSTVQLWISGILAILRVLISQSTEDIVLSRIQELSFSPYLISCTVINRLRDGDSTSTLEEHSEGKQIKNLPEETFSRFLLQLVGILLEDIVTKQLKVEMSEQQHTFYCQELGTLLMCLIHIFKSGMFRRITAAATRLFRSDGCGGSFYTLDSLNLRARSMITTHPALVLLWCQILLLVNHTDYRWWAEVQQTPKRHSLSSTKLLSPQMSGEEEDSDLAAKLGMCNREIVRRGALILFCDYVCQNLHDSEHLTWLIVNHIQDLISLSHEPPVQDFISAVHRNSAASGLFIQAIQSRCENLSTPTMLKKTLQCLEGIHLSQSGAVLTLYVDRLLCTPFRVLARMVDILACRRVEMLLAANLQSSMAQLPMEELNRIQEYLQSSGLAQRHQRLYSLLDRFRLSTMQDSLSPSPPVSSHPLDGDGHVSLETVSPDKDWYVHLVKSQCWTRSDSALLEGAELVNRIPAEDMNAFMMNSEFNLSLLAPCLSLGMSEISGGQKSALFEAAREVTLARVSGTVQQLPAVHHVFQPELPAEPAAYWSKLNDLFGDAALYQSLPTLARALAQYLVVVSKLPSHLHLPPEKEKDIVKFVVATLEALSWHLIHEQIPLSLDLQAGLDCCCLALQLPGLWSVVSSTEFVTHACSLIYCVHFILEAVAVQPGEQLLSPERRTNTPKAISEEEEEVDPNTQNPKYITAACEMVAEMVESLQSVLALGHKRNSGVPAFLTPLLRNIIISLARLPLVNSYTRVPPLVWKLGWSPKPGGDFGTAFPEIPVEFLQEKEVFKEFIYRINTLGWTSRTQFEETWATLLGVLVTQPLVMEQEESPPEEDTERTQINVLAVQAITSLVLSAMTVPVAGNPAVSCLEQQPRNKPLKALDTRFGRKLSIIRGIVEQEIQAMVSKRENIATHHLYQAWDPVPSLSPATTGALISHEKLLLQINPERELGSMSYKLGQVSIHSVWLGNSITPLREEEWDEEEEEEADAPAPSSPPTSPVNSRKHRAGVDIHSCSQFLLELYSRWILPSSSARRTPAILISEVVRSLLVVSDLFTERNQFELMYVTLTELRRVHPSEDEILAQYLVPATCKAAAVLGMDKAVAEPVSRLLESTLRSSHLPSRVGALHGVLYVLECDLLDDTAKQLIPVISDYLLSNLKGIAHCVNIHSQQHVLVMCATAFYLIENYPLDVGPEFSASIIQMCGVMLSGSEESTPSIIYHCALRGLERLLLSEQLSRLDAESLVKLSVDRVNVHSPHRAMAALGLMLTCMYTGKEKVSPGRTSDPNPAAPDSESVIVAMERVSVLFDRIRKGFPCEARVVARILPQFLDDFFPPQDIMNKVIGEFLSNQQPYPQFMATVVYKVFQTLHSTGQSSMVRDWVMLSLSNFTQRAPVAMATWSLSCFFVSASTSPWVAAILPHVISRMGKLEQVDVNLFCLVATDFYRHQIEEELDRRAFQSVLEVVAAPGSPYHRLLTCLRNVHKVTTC
row,SMILES,inhibition
1,N#CC1=C(N)Oc2c(sc3ccccc23)C1c1ccco1 (stereo unspecified),53% (active)
2,Oc1ccc(Nc2nc(-c3ccc(Cl)cc3Cl)nc3ccccc23)cc1,37.4%
3,CN(C)CCCn1c(-c2ccc(Cl)cc2)csc1=Nc1ccccc1,89% (active)
4,CCN1CCN(CC(O)COc2ccc(C34CC5CC(CC(C5)C3)C4)cc2)CC1 (stereo unspecified),50.3% (active)
5,O=C(Nc1ccc(Cl)cc1)c1cc(S(=O)(=O)NCc2ccccc2)ccc1Cl,13%
6,Cc1ccc(N2CCN(C3CCCCCC3)CC2)cc1,7.2%
7,CCCCN(CC)C(=O)c1cc(Cl)ccc1OC,-8.5%
8,O=C(c1cccc(OCC2CCCN(C(=O)c3ccccc3F)C2)c1)N1CCCCC1 (stereo unspecified),-4.06%
9,CC(C)C[C@@H]1COc2cc(N3CCC[C@@H]3CO)ccc2S(=O)(=O)N1,-7.7%
10,C=CCNC(=O)c1c(F)ccc(S(=O)(=O)N2CCCCCC2)c1F,-7%
11,O=C(NC1CCCCC1)C1CC(c2ccc(F)cc2)=NO1 (stereo unspecified),-5.78%
12,CC(=O)N1c2ccccc2NC2=C(C(=O)CC(C)(C)C2)C1c1ccc(N(C)C)cc1 (stereo unspecified),29.3%
13,CCN(CC)C(=NS(=O)(=O)c1ccccc1)c1ccc(Cl)cc1,-3%
14,Cc1cccc(C(=O)N2CCCC(C(=O)NC3CCCC3)C2)c1 (stereo unspecified),25.1%
15,Cc1ccc(NC(=O)N2CCCC(CC(=O)N3CCN(c4ccccc4F)CC3)C2)cc1 (stereo unspecified),8.68%
16,O=C(Nc1nc(-c2ccc([N+](=O)[O-])cc2)cs1)c1ccc(Cl)cc1,0.3%
17,O=C(NCCN1CCOCC1)C1CC(=O)N(CCc2c[nH]c3ccc(F)cc23)C1 (stereo unspecified),-6.88%
18,CC1CC(C)CN(CC(O)COc2ccc(C34CC5CC(CC(C5)C3)C4)cc2)C1 (stereo unspecified),65.1% (active)
19,Cc1ccc(NC(=O)CSC2=NC(C)(C)N=C2c2ccccc2)c(C)c1,-6.5%
20,CS(=O)(=O)c1ccc2nc(NC(=O)/C=C/c3ccccc3)sc2c1,76% (active)
21,CCC(=O)N1CCc2ccccc2C1C(=O)NCc1ccc(OC)cc1 (stereo unspecified),3.87%
22,O=C1c2ccccc2C(=O)c2c1ccc(Cl)c2NC(=O)C(F)(F)F,18%
23,CC(C)C(=O)Nc1ccc(N2CCCN(C(=O)C3CC3)CC2)nc1,-1%
24,COc1cccc(CN2CCc3nc(N4CCN(c5ccc(F)cc5)CC4)ncc3C2)c1,-4.69%

row,SMILES,inhibition
1,O=C(O)COc1ccccc1C(c1c[nH]c2ccccc12)c1c[nH]c2ccccc12,88.9% (active)
2,COc1ccc(C2C3C(=O)N(c4ccc([N+](=O)[O-])cc4)C(=O)C3N3CCCN23)cc1 (stereo unspecified),-1%
3,CC(C)(C)NC(=O)c1ccc2c(c1)CCN2C(=O)C1CC1,-4.5%
4,COc1ccc(OCCCC(=O)Nc2ccccc2)cc1,-9.6%
5,Cc1ccccc1-n1cnc(C(=O)NCCC(C)C)n1,-3%
6,COc1cc(C=C2SC(=S)N(c3ccc(O)cc3)C2=O)ccc1O,58.5% (active)
7,Cc1cccc(NC(=O)N2CCc3c(c(-c4nc(C5CC5)no4)nn3C)C2)c1,34.8%
8,CCc1cc(C(=O)Nc2ccccc2)no1,-4.5%
9,COc1ccc(-c2nc(COc3cc(C)ccc3F)no2)cc1,-32.4%
10,COc1cccc(NC(=O)C2(c3ccccc3)CCOCC2)c1,1.7%
11,CC1=C(C(=O)Nc2ccc(C)cc2C)C(c2ccccc2[N+](=O)[O-])n2ncnc2N1 (stereo unspecified),25%
12,CCCc1cc(C2CCCN2Cc2cc(OC)c(OC)cc2OC)no1 (stereo unspecified),37.6%
13,CCN(CC)CC(O)COc1ccc(C23CC4CC(CC(C4)C2)C3)cc1 (stereo unspecified),98.6% (active)
14,CCn1cc(-c2ccc(F)cc2)cc1C(=O)NC(C)c1cccnc1 (stereo unspecified),50.5% (active)
15,COc1ccc(S(=O)(=O)NCCC2CCN(C(=O)c3ccccc3)CC2)cc1OC,30.3%
16,CCOC(=O)N1CCN(Cc2nc(-c3ccc(N4CCCCCC4)nc3)no2)CC1,78.7% (active)
17,COc1cccc(C=C2Oc3c(ccc(O)c3CN3CCN(C)CC3)C2=O)c1,18.1%
18,CCC(CC)NC(=O)C1CCc2nc(N3CCN(C(C)=O)CC3)sc2C1 (stereo unspecified),11.6%
19,Cc1cc(C(=O)NCCCn2ccnc2)ccc1[N+](=O)[O-],-2.3%
20,CC(C)C(=O)Oc1ccc2c(c1)OC(=Cc1ccco1)C2=O,42.1%
21,O=C(COc1ccc(Br)cc1)Nc1ccccc1C(F)(F)F,-57%
22,Cc1cccc(NS(=O)(=O)c2ccc3nnc(C)n3c2)c1,5%
23,Cc1ccc(C(=O)N2CCN(c3nc(CN4CCCCC4)cs3)CC2)cc1F,2%
24,O=C(C1CCCC1)N1CCN(Cc2noc(-c3cccc4ccccc34)n2)CC1,19.3%

row,SMILES,inhibition
1,COc1ccc(OC)c(C=C2Oc3c(ccc(O)c3CN3CCCCC3C)C2=O)c1 (stereo unspecified),-1.3%
2,CC(=O)c1cccc(-c2ccc(CN3C(CC(C)C)C(=O)N(Cc4cn(CC5CCCCC5)nn4)CCS3(=O)=O)cc2)c1 (stereo unspecified),22.9%
3,CCOc1ccc(S(=O)(=O)Nc2ccccc2F)c2cccnc12,4%
4,COc1ccc(C2CC(=O)Oc3ccc(C(C)(C)C)cc32)cc1 (stereo unspecified),-22.8%
5,CN(C)c1ncccc1C(=O)Nc1ccccc1F,-5.3%
6,O=C(NCc1ccccn1)C1CN(C(=O)c2ccncc2)CC12CCCCC2 (stereo unspecified),-2.9%
7,COc1ccccc1C1=NN(C(=O)CN2CCC(C)CC2)C(c2ccc(C)cc2)C1 (stereo unspecified),12.9%
8,Clc1cccc(N2CCN(Cc3cccnc3)CC2)c1,1%
9,CCN(CC)CCCNC(=O)c1c(O)c2cc(F)cc3c2n(c1=O)C(C)CC3 (stereo unspecified),98% (active)
10,Cc1ccnc(NC(c2ccc(O)cc2)c2ccc3ccc(C)nc3c2O)c1 (stereo unspecified),98% (active)
11,COc1ccc(C(CC(=O)N2CCN(c3ccccc3)CC2)c2c(O)cc(OC)cc2OC)cc1 (stereo unspecified),34.4%
12,CCOC(=O)C1CCN(C(=O)CCN2C(=O)c3ccccc3S2(=O)=O)CC1,-1.8%
13,O=C(COc1ccc([N+](=O)[O-])cc1)c1ccc(O)cc1O,2.4%
14,CC(=O)C1=C(O)C(=O)N(c2nccs2)C1c1ccc([N+](=O)[O-])cc1 (stereo unspecified),10.1%
15,COc1ccc(C(=O)N2CCCCC2CCN2CCCC2)cn1 (stereo unspecified),6.78%
16,CCC(C)NC(=O)c1cc2nc(-c3ccc(Cl)cc3)cc(C(F)(F)F)n2n1 (stereo unspecified),-6%
17,COc1ccc(NC(=O)C2=C(C)Nc3ncnn3C2c2cc(OC)c(OC)cc2OC)cc1 (stereo unspecified),0%
18,Clc1ccccc1CN1CCc2nc(Nc3ccc4c(c3)OCO4)ncc2C1,87.4% (active)
19,COc1ccc(-c2cc(C(F)(F)F)n3nc(C(=O)N4CCC(C)CC4)cc3n2)cc1OC,4%
20,O=C(CSc1ncc(CO)n1Cc1ccccc1)Nc1ccc([N+](=O)[O-])cc1,20.9%
21,CCn1nccc1C(=O)N1CC2CC(NC(=O)c3cccs3)C1C2 (stereo unspecified),1.26%
22,O=C1C2C(C(=O)N1c1cc([N+](=O)[O-])ccc1Cl)C1C=CC2C12CC2 (stereo unspecified),4%
23,O=C(Nc1ccc2c(c1)OCCO2)N1CCCC1c1ccc(Cl)cc1 (stereo unspecified),10.2%
24,CCCCC(=O)N1CCc2cc(OC)c(OC)cc2C1COc1ccc(C(=O)OC)cc1 (stereo unspecified),18.4%

row,SMILES,inhibition
1,Cc1sc2ncnc(N3CCN(c4ccccn4)CC3)c2c1-c1ccc(F)cc1,0.3%
2,CC1(C)CC(=O)C2=C(C1)c1c(ccc3ncccc13)NC2c1ccc(O)cc1 (stereo unspecified),2%
3,O=C(c1ccccc1F)N1CCCC(c2ccnc(-c3cccc(F)c3)n2)C1 (stereo unspecified),1.2%
4,C=CCNC(=O)c1cc(=O)[nH]c2c(Cl)cccc12,2.2%
5,OC(COCC12CC3CC(CC(C3)C1)C2)CN1CCc2ccccc2C1 (stereo unspecified),35.2%
6,COc1ccc(NC(=O)C2CC(=O)N(c3ccc4oc(C)nc4c3)C2)cc1 (stereo unspecified),2.03%
7,CCOC(=O)c1c(NC(=O)c2ccc([N+](=O)[O-])s2)sc2c1CCCC2,-0.8%
8,CCc1nc2c(NC(=O)Nc3cccc(C)c3)cccn2n1,-3.6%
9,CCOc1ccccc1N1CCN(CC2CC3C=CC2C3)CC1 (stereo unspecified),3.9%
10,O=C(Nc1ccc2c(c1)CCC2)C1CC(=O)N(CCc2c[nH]c3ccc(F)cc23)C1 (stereo unspecified),53.7% (active)
11,CC(=O)NCCN1C(=O)C(=O)C(=C(O)c2ccc(Cl)cc2)C1c1ccc(Br)cc1 (stereo unspecified),-0.6%
12,CC(=O)NC(c1cccs1)c1cc(Cl)c2cccnc2c1O (stereo unspecified),70% (active) and 100% (active)
13,COCOCCn1cc(CN2CCS(=O)(=O)N(Cc3ccc(-c4ccccc4)cc3)C(CC(C)C)C2=O)nn1 (stereo unspecified),60.8% (active)
14,COc1ccccc1-n1c(C)nc2cc(C(=O)NCc3cccnc3)ccc21,0%
15,N#Cc1ccc(Sc2nc3ccccc3o2)c([N+](=O)[O-])c1,12%
16,COc1cc(C(=O)N2CCCC2)c([N+](=O)[O-])cc1OC,-4.1%
17,Nc1nc(SCC(=O)N2CCCCC2)nc2sc3c(c12)CCCC3,35%
18,Cc1ccc(C(=O)Nc2ccc(-n3cnnn3)c(C)c2)cc1,-6.6%
19,CN(CCc1ccccn1)C(=O)C1CCCN(c2cnn(C)c(=O)c2)C1 (stereo unspecified),-0.11%
20,CN1CC=C2C(C#N)=C(N)C(C#N)(C#N)C(c3ccc(F)cc3)C2C1 (stereo unspecified),6%
21,COc1ccc(N2COc3ccc4c(=O)c(-c5ccccc5)coc4c3C2)c(OC)c1,75.6% (active)
22,Brc1ccc(Nc2nc(-c3ccc4c(c3)OCO4)cs2)nc1,-1.1%
23,COc1ccccc1/C=C/CN1CCN(C)CC1,-4.8%
24,Cc1ccc2[nH]cc(CCN3CC(C(=O)N4CCN(c5ccccc5)CC4)CC3=O)c2c1 (stereo unspecified),45.4%
